High-throughput results: PubChem, National Center for Advancing Translational Sciences (NCATS)
Most compounds without a hit are left out; they make up all but 5.7% or so of the library.
ATXN2 expr inh = ATXN2 expression inhibition; Potency, µM (highest dose often 57 µM), without a hit: at the top dose activity change, negative = inhibition, actives largely listed as inhibitors; HEK-293 ATXN2-luciferase reporter, luminescence, 24 h; AID 1745845; actives 0.72% (n = 360,000); also: potency is read from the fitted curve at half-maximal effect; % is scaled to controls: 0 for no effect and ±100 for the full control effect; nearly all actives have a fitted effect of over 55% in size
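qHTS (up to 57 uM final) was run with 24 h compound exposure of reporter cells at 37 °C. Each well was multiplexed: SteadyGlo luminescence measured ATXN2-luciferase expression after a fluorogenic Gly-Phe-AFC viability readout (25 uM final).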
IL-1B inflam inh = blocks inflammasome-driven IL-1 beta release; AID 743279; actives 4.7% (n = 360,000); activity change, % at 57.5 µM; THP-1 LPS/ATP IL-1B secretion, AlphaLISA, 16 h; hits give low values; in the data active = activity change below about -50%; inconclusive = mostly about -30% to -49%; also: % is scaled to controls: 0 for no effect and ±100 for the full control effect
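THP-1 cells pretreated 1 hr with compounds (up to 57.5 uM final), then stimulated with LPS (250 ng/mL final) plus ATP (1.25 mM final); secreted IL-1B measured by AlphaLISA after 16 hr, decreased signal indicating inhibition.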
TGFb inhibitor = TGF-b pathway inhibition. actives 1.2% (n = 410,000). AID 588855. HepG2 CAGA-GFP TGF-b/SMAD3 reporter, GFP fluorescence, 18 h; TGF-beta stimulated, 500 pg/mL final. Potency, µM (doses to about 46.1 µM), for inactives: at the top dose activity, negative = inhibition, most hits filed as inhibitors; also: potency is read from the fitted curve at half-maximal effect; % is scaled to controls: 0 for no effect and ±100 for the full control effect; nearly all actives have a fitted effect of over 65% in size
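Smad-responsive CAGA-GFP expression was quantified in HEPG2 cells exposed to compounds and 500 pg/mL final TGF-beta for 18 h at 37 degrees C; unstimulated wells defined full inhibition.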
HepG2 viability = counter-screen for TGF-b inhibitors: cytotoxicity in HepG2 cells; AID 588856; actives 0.76% (n = 410,000); Potency, µM (series often up to 46.1 µM), without a hit: at the top dose activity change, negative = cytotoxicity, hits mostly cytotoxic; HepG2 CAGA-GFP viability, ATP luminescence, 18 h; also: potency is read from the fitted curve at half-maximal effect
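HepG2 CAGA-GFP cells (1000/well, DMEM with 1% FBS) received compound, then TGF-beta at 500 pg/mL final, and were incubated 18 hours at 37 degrees C. Viability was read by CellTiter-Glo luminescence. Media-only wells were set as complete cell-killing and DMSO as no toxicity.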
S2 tox = reduces viability in counter-screen for ATXN expression inhibitors; actives 0.49% (n = 400,000); Potency, µM (series often up to 56.7 µM), usual class: cytotoxic; AID 651635; S2 cells (HEK-293 line with an ATXN2-luciferase reporter) viability, CellTiter-Fluor protease fluorescence, 24 h; also: potency is read from the fitted curve at half-maximal effect; nearly all actives have a fitted effect of over 40% in size
Starred values were filed as active, the others as inactive; i = inactive; ? = inconclusive; . = no result shown. Unless noted, calls follow the shape of the dose curve; as a rule, active = well fitted curve in the direction sought with a large enough effect; inconclusive = small, poorly fitted or top-dose-only effect, or another doubt; inactive = no such curve, though single readings can be large; an effect the other way counts as inactive or inconclusive.

SMILES	ATXN2 expr inh	IL-1B inflam inh	TGFb inhibitor	HepG2 viability	S2 tox
COC(=O)c1cccc(Nc2c(-c3ccc(OC)cc3)nc3nc[nH]n23)c1	-2.7%	.	-0.6%	-17.2%	i
COc1cc(OC)nc(C(NC(=O)C2CCN(Cc3ccc(Oc4ccccc4)cc3)CC2)c2ccccc2C)n1 (stereo unspecified)	0.0%	-57.8*	-27.6%	-27.2%	?
COC(=O)c1ccc(COC(=O)[C@@H]2CC(O)CN2S(=O)(=O)c2ccccc2[N+](=O)[O-])cc1 (stereo partly specified)	-3.0%	-97.4*	6.5%	-0.4%	i
Cc1ccccc1OCC(=O)N/N=C/c1cn(C)c2ccccc12	-9.6%	13.5	-7.4%	-16.9%	?
CC(O)CNc1nc2sc3c(c2c(=O)n1Cc1ccco1)CCCCC3 (stereo unspecified)	21.3%	-20.8	0.4%	-29.8%	i
C[C@@H]1CCCCO[C@@H](CN(C)C(=O)C2CCCCC2)[C@@H](C)CN([C@H](C)CO)C(=O)c2cc(NC(=O)NC3CCCCC3)ccc2O1	?	-15.2	-8.0%	-45.3%	?
CN1CCN(C(=O)/C=C/c2cn(-c3ccccc3)nc2-c2ccc3c(c2)OCCO3)CC1	-30.7%	-61.6*	-17.6%	-13.4%	i
COc1cc2ncc3c(-c4ccccc4)nn(-c4ccc(C)cc4)c3c2cc1OC	8.7%	.	?	-34.1%	i
CC(/C=N/NC(=O)c1c(Br)cnn1C)=C\c1ccccc1	36.2%	-51.9*	-4.6%	-17.1%	i
Cc1cccc(C(=O)N2CCOc3ccc(CN(C)Cc4cc(C5CC5)n[nH]4)cc3C2)n1	.	.	.	.	i
COc1ccc(CCNC(=O)c2cc3sccc3n2Cc2ccc(Cl)cc2)cc1OC	.	.	-1.3%	-14.8%	.
CCOc1ccc(N2C(=O)CC(N(CCc3ccc(S(N)(=O)=O)cc3)C(C)=O)C2=O)cc1 (stereo unspecified)	-1.9%	2.9	0.6%	2.0%	i
CCCCOC(=O)c1ccc(NC(=O)c2ccc3c(c2)CCCN3S(C)(=O)=O)cc1	7.08µM*	.	-9.8%	-31.2%	?
Cn1cc([N+](=O)[O-])c(C(=O)Nc2ccc(-c3nc4ccccc4o3)cc2)n1	.	-86.1*	?	11.1%	i
Cc1cc(NC(=O)c2ccc(F)cc2)n(-c2ccccn2)n1	-6.4%	-68.0*	-5.0%	-22.2%	i
CCn1ccnc1CN1CCc2c([nH]c3ccccc23)C1C(C)(C)C (stereo unspecified)	-16.6%	-84.4*	-19.1%	-27.1%	?
CCOc1cc(CNCCO)cc(Br)c1OCc1ccccc1	?	-80.0*	?	-142.5%	?
CC(C)(C)c1ccc(OCC(O)CN(CCO)CC(O)Cn2ccc3ccccc32)cc1 (stereo unspecified)	-18.0%	0.0	11.2µM*	-73.6%	i
Cc1ccc(-c2cc3ncc4c(n3n2)-c2cc(Cl)ccc2OC4)cc1	1.0%	.	9.7%	2.7%	i
Cc1ccc(C)c(NC(=O)CSc2c(C)cnc3c2c(=O)n(C)c(=O)n3C)c1	6.6%	.	13.8%	8.9%	?
COc1ccc(CC(=O)NCCc2sc(-c3ccc(Cl)cc3)nc2C)cc1OC	-15.6%	.	7.94µM*	-20.8%	?
NC(N)=N/N=C/c1cccc([N+](=O)[O-])c1O	-30.1%	0.0	-0.7%	-1.5%	i
COc1ccc(-n2c(C)cc(/C=N/Nc3nnc(C)n3N)c2C)cc1	-13.0%	-81.5*	3.55µM*	5.01µM*	?
COc1ccc(S(=O)(=O)c2cnc(SCC(=O)Nc3cc(F)ccc3C)[nH]c2=O)cc1Cl	4.5%	.	0.0%	1.3%	i
CCO[C@H](Cc1ccc(OCCc2ccc(OS(C)(=O)=O)cc2)cc1)C(=O)O	15.9%	.	.	.	i
Cc1c(Cl)cccc1N/C(SCC(=O)N1CCCCCC1)=C(/C#N)c1nc2ccccc2s1	?	-93.5*	-6.4%	-1.9%	.
CCc1ccc(-c2cc(C)no2)cc1S(=O)(=O)Nc1ccc(Cl)cc1	.	.	?	-92.4%	.
Nc1ccc(/C=C/c2nccc3ccccc23)cc1	.	.	-12.9%	-46.9%	.
CC1(C)Cc2c(sc(N)c2C#N)C(C)(C)N1	-13.8%	-18.2	14.1%	-10.8%	i
